About 83,000 compounds went through this panel and 20% of them were active in at least one assay; those are over-represented in the sample as a whole.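 How to read the values: 0–100, growth inhibition (40 = 60% inhibited); 0, no net growth; -100 to 0, cell death (-40 = 40% of starting cells died; -100 = all dead).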 Active and inactive are the calls of the source. The calls were made as follows: active = growth percent below 10; inactive = the rest.
Legend:
Assay in all cases: NCI-60 one-dose screen, 48 h (100 = growth as untreated, 0 = no growth, -100 = all killed)
[1] = tested on: SR leukemia; conditions: 10 µM unless noted
[2] = tested on: RPMI-8226 leukemia; conditions: 10 µM unless noted
[3] = tested on: OVCAR-8 ovarian; conditions: 10 µM unless noted
[4] = tested on: OVCAR-5 ovarian; conditions: 10 µM unless noted
[5] = tested on: OVCAR-4 ovarian; conditions: 10 µM unless noted
[6] = tested on: SK-OV-3 ovarian; conditions: 10 µM unless noted
[7] = tested on: OVCAR-3 ovarian; conditions: 10 µM unless noted
[8] = tested on: HS 578T breast; conditions: 10 µM
[9] = tested on: NCI/ADR-RES ovarian; conditions: 10 µM unless noted
[10] = tested on: T-47D breast; conditions: 10 µM unless noted
[11] = tested on: BT-549 breast; conditions: 10 µM unless noted
[12] = tested on: MDA-MB-435 melanoma; conditions: 10 µM unless noted
[13] = tested on: SW-620 colon; conditions: 10 µM unless noted
[14] = tested on: MCF7 breast; conditions: 10 µM unless noted
[15] = tested on: HCT-116 colon; conditions: 10 µM unless noted
[16] = tested on: HCC-2998 colon; conditions: 10 µM unless noted
[17] = tested on: KM12 colon; conditions: 10 µM unless noted
[18] = tested on: IGROV1 ovarian; conditions: 10 µM unless noted

Measured: growth

CCCCn1c(C)nc2ccc(Nc3nc(Cl)nc4nc[nH]c34)cc21
active: [8] 6.13%
inactive: [1] 42.5% | [2] 43.7% | [3] 78.2% | [4] 74.5% | [5] 68.4% | [6] 77% | [7] 62.7% | [9] 101% | [10] 33.9% | [11] 47.8% | [12] 77.2% | [13] 78.6% | [14] 76.5% | [15] 67.7% | [16] 94% | [17] 77.5%

Cc1nn(-c2ccc(Cl)cc2)c(=O)n1CCN1CCOCC1
inactive: [1] 95.3% | [2] 83.1% | [3] 116% | [4] 92.4% | [5] 93.4% | [6] 42.8% | [8] 42.7% | [9] 75.9% | [10] 78.3% | [11] 61.5% | [12] 84.9% | [14] 73.4% | [15] 29.5% | [16] 91.3% | [17] 81.3%

COc1cc2c(cc1OC)C(=O)OC2
inactive: [1] 106% | [2] 367% | [3] 101% | [4] 100% | [5] 108% | [6] 124% | [7] 110% | [8] 109% | [9] 119% | [10] 98.5% | [11] 118% | [12] 103% | [13] 104% | [14] 105% | [15] 111% | [16] 118% | [17] 113%

Cc1cc(C)c2c(n1)sc1c(Nc3ccc(Cl)cc3Cl)ncnc12
active: [1] 4.08% | [3] 3.79%
inactive: [2] 28.4% | [4] 57.5% | [5] 68% | [6] 22.2% | [7] 57.3% | [8] 90.7% | [9] 17.9% | [10] 36.8% | [11] 44% | [12] 36% | [13] 44.6% | [14] 19.8% | [15] 24.9% | [16] 58.6% | [17] 49.8%

COc1ccc2[nH]c(O)c(/C=c3/ccc4c(c3)N=C(c3ccc(C(F)(F)F)cc3)N=4)c2c1
inactive: [1] 62.6% | [2] 77.1% | [3] 87.1% | [4] 113% | [5] 80.5% | [6] 112% | [7] 77.5% | [8] 72.8% | [9] 84.7% | [10] 57.4% | [11] 81.2% | [12] 76.5% | [13] 86.4% | [14] 45.1% | [15] 56% | [16] 97.7% | [17] 75.1%

Oc1ccc(Nc2ncnc3c2sc2ncccc23)cc1
inactive: [2] 31.9% | [4] 65% | [5] 84.3% | [6] 30.3% | [7] 55.8% | [8] 82.7% | [9] 15.6% | [10] 51% | [11] 47.3% | [12] 36.5% | [13] 44.1% | [14] 18.8% | [15] 27.5% | [16] 69.4% | [17] 50.6%
active: [1] 7.62% | [3] 7.28%

O=C1c2ccccc2C(=O)c2c1oc1ccc3ccccc3c21
inactive: [1] 60.8% | [2] 75.9% | [3] 88.2% | [4] 130% | [5] 34.1% | [6] 114% | [7] 39.4% | [8] 85.7% | [9] 79.4% | [10] 23.5% | [11] 70.2% | [12] 91.3% | [13] 91.6% | [14] 21.8% | [15] 62.2% | [16] 99% | [17] 61.6%

O=C(Nc1ccccc1)C(CCCCN1C(=O)c2ccccc2C1=O)N1C(=O)c2ccccc2C1=O (stereo not given)
inactive: [1] 92.7% | [2] 86.2% | [3] 103% | [4] 103% | [5] 106% | [6] 107% | [7] 107% | [8] 106% | [10] 105% | [11] 104% | [12] 108% | [13] 102% | [14] 101% | [15] 107% | [17] 100%

Cc1cc(C)cc(Nc2cc(C)nc3nc(C(F)(F)F)nn23)c1
inactive: [1] 29.6% | [2] 40% | [3] 17.5% | [4] 63.3% | [5] 37.3% | [18] 21.6% | [8] 71.7% | [10] 29.5% | [11] 49% | [12] 36.9% | [13] 35.2% | [15] 19.2% | [16] 40.2% | [17] 25.7%
active: [7] 8.97% | [14] -11.7%

Cc1cccc(C(=O)O)n1
active: [2] -8.6%
inactive: [1] 120% | [3] 74.4% | [4] 100% | [5] 101% | [18] 72% | [7] 115% | [8] 118% | [9] 107% | [10] 106% | [11] 109% | [12] 95.8% | [13] 103% | [14] 104% | [15] 99.2% | [16] 98.7% | [17] 110%

COc1ccc2c(c1)N(CCO)C1=C(C(=O)OC1)C2c1cccc(Br)c1 (stereo not given)
inactive: [1] 17.8% | [2] 18.5% | [3] 14.6% | [4] 32.1% | [5] 52.6% | [18] 11.2% | [8] 10.7% | [9] 10.7% | [10] 72% | [11] 15.9% | [13] 22.5% | [14] 16.1%
active: [7] -51.6% | [12] -51% | [15] 3.89% | [17] -31.2%

CC1(C)CC[C@]2(C(=O)N3CCNCC3)CC[C@]3(C)C(=CC[C@@H]4[C@@]5(C)CCC(=O)C(C)(C)[C@@H]5CC[C@]43C)[C@@H]2C1
inactive: [1] 109% | [2] 104% | [3] 95.9% | [4] 109% | [5] 103% | [18] 113% | [7] 118% | [8] 104% | [9] 103% | [10] 102% | [11] 106% | [12] 105% | [13] 106% | [14] 98.6% | [15] 101% | [16] 106% | [17] 111%

Oc1c(C(c2ccc(F)cc2)N2CCCCC2)ccc2cncnc12 (stereo not given)
inactive: [1] 15.7% | [2] 22.1% | [4] 22.3% | [7] 11.1% | [8] 13% | [9] 20.3% | [11] 25.8% | [12] 14.1% | [13] 18.1% | [15] 11.1% | [16] 32.3% | [17] 16.2%
active: [3] 8.68% | [5] 5.59% | [6] -14.9% | [10] 5.62% | [14] 6.3%

COc1ccc2nc(C)cc(Nc3ccccc3O)c2c1
inactive: [2] 25% | [3] 32.6% | [4] 108% | [9] 46.9% | [10] 44% | [11] 35% | [12] 64.4% | [13] 82% | [14] 67.7% | [15] 29.9% | [16] 112% | [17] 86.9%
active: [1] -32.8% | [5] -76.1% | [6] -41.5% | [7] -35.5% | [8] -3.7%

CCOCC(O)(c1ccc(Cl)cc1)c1ccc(Cl)cc1
inactive: [1] 100% | [2] 107% | [3] 103% | [4] 84.4% | [5] 112% | [18] 101% | [7] 112% | [8] 109% | [9] 99.7% | [10] 98.5% | [11] 115% | [12] 102% | [13] 97.4% | [14] 110% | [15] 93% | [16] 109% | [17] 90.4%

CCCCN(CCCC)CCC(=O)c1ccc(OC)c2ccccc12
inactive: [1] 38.9% | [2] 35.6% | [3] 75.3% | [4] 102% | [5] 102% | [6] 107% | [7] 83% | [8] 106% | [9] 107% | [10] 41.4% | [11] 108% | [12] 83.3% | [13] 61.5% | [14] 15.1% | [15] 72.1% | [16] 105% | [17] 71.1%

O=C(C(Br)C(Br)c1ccccc1)C(Br)C(Br)c1ccccc1 (stereo not given)
active: [1] -44.9% | [2] -36.6% | [3] -10.8% | [4] -57.4% | [18] -49.5% | [7] -79.9% | [10] -30.6% | [11] -82.8% | [12] -37.5% | [13] -71.1% | [14] -19.2% | [15] -99.5% | [16] -8.59% | [17] -63.3%
inactive: [5] 34.9% | [8] 39.4% | [9] 17.1%

COc1ccc2cc(-c3nc(C)c(C(C)=O)c(-c4ccc(C)cc4)n3)ccc2c1
inactive: [1] 108% | [2] 86.9% | [3] 93.4% | [4] 93.1% | [5] 92% | [6] 97.5% | [7] 94.3% | [8] 86% | [9] 92.5% | [10] 72.1% | [11] 82.3% | [12] 89.1% | [13] 91.3% | [14] 88.3% | [15] 86.3% | [16] 109% | [17] 91.7%

Source: PubChem BioAssay (NCI)
